The campaign covered roughly 69,000 compounds. About 8,600 (12%) showed an effect of 50% or more. Many of the other results were omitted from the sample, so strong results are more common in it than they were.

In the experiment the test system is Plasmodium berghei. Put plainly: Screen against P. berghei liver stage (PbLuc), transformed with Luciferase, at 10uM. The class given is functional, HepG2. The following applies: tested at 10 uM.
Turning to `CN1CCCC(Cc2cncc(Br)c2)CC1` (stereo not given), the INHIBITION is 44.9%.

Turning to `Cc1cc(-c2cnc(N3CCCC(C)C3)nc2C(C)C)on1` (stereo not given), the INHIBITION came to 26.3%.

For the compound `COCCC(=O)N1C[C@@H](O)[C@H](N2CCN(c3ccccc3)CC2)C1`, the INHIBITION was 16.5%.

On to `COc1ccc(C(C)NCc2ccc(OC)c(OC)c2OC)cc1F` (stereo not given), for which the INHIBITION is recorded as 67.1%.

For the compound `CNS(=O)(=O)c1ccc(CN2CCN3CCNC(=O)C3C2)cc1` (stereo not given), the INHIBITION stood at 49.9%.

Consider `CC(C)N1CC(NC(=O)c2ccc(Cl)s2)CC1=O` (stereo not given), for which the INHIBITION was 83.8%.

For the compound `O=C(C1=CCCC1)N1C[C@@H]2COC[C@]2(COc2cccnc2)C1`, the INHIBITION is 33%.

In the case of `c1coc(-c2nnc(CN3CCCC3Cn3cncn3)o2)c1` (stereo not given), the INHIBITION is listed as 17.5%.

Consider `Cc1cc(C)c(CNc2cnn(CC(O)CN(C)C)c2)c(C)c1` (stereo not given), for which the INHIBITION is recorded as 29.8%.

With `c1coc(CN2CCCn3c(nnc3Cn3cccn3)C2)c1`, the INHIBITION stood at 4.68%.

For `CC(=O)Nc1ccc(C(=O)N(C)Cc2cccc(F)c2)s1`, the INHIBITION is recorded as 39.7%.

In the case of `Cc1ncsc1CN1C[C@H]2OCC[C@H]2[C@H](C(=O)NCC2CC2)C1`, the INHIBITION is given as 34.4%.

`CCOCC1CN(S(C)(=O)=O)Cc2cnn(CC3CCOCC3)c21` (stereo not given): the INHIBITION is given as 30.1%.

On to `COCc1nc(NC(C)Cc2cc(C)n[nH]2)c2cnn(C)c2n1` (stereo not given), for which the INHIBITION was 25.4%.

`COc1ccc2c(C)c(C(=O)NC3CCCOC3)oc2c1` (stereo not given): the INHIBITION came out at 60.9%.

As to `CCOCCOC(C)C(=O)NCc1cn2cc(Br)ccc2n1` (stereo not given), the INHIBITION is listed as -27.6%.

As for `NC(=O)CCn1cc(CNCCCc2csc(N)n2)c2ccccc21`, the INHIBITION is 29%.

Turning to `COc1ccc(-c2nnc([C@H]3CCN(C4CCC4)C3)o2)cc1`, the INHIBITION is 57.8%.

In the case of `COCCOCC(=O)Nc1ccnn1-c1ccc(Cl)cc1`, the INHIBITION was 54.6%.

For `COCCS(=O)(=O)NC(C)c1ccccc1Br` (stereo not given), the INHIBITION is 4.34%.

With `COC(=O)c1cc(OC)ccc1NCC(=O)NCC(=O)N1CCCC1`, the INHIBITION is reported as 2.03%.

`Cc1ccc(N2CCO[C@H]3[C@H](OCC(=O)N4CCCC4)CC[C@@H]32)cc1`: the INHIBITION came to -2.03%.

In the case of `COc1ccc(CN2CCC(c3nccnc3-n3ccnc3)CC2)cc1`, the INHIBITION amounted to 35.2%.

In the case of `O=C1CCc2cc(C(=O)NCc3ccc(Cl)s3)ccc2N1`, the INHIBITION turned out to be -28.6%.

Turning to `CCOc1ccccc1-n1c(C2CC2)n[nH]c1=O`, the INHIBITION was determined as -8.25%.

As for `CN(CC(=O)N1CCCC1Cn1cccn1)Cc1ccccc1` (stereo not given), the INHIBITION is 48.2%.

With `Cc1cc(-c2ccccc2C(=O)O)nc(C2CCCCN2C)n1` (stereo not given), the INHIBITION was found to be 59%.

On to `CCC(C)(CC(=O)OC)NCc1nc(C)no1` (stereo not given), for which the INHIBITION came to -50.8%.

For `CC(C)CNC(=O)c1nc(COc2ccc3c(c2)OCO3)no1`, the INHIBITION turned out to be 57.7%.

With `CS(=O)(=O)N1CCC(c2nc3ccc(-c4cccc(F)c4)cn3n2)CC1`, the INHIBITION came out at 58.3%.

Consider `Cn1cc(C2CCCN2C(=O)CCCc2cccs2)cn1` (stereo not given), for which the INHIBITION amounted to 9.14%.

Regarding `CCOCc1cnc2n1CCN(C(=O)c1cccc3c1OCCO3)C2C` (stereo not given), the INHIBITION worked out at 52.1%.

For `COc1cccc(-c2noc3c2CN(c2nc(C)ncc2C)CC3)c1`, the INHIBITION was 80%.

Turning to `COc1ccc(C(C)NCc2scnc2C)cc1Cn1cccn1` (stereo not given), the INHIBITION is given as 35.3%.

As to `CCc1nc(CNc2ccc(C(=O)N3CCSCC3)cc2C)no1`, the INHIBITION is on record as 15.5%.

Take `CCSc1ccccc1C(=O)NCCn1nc(-n2cncn2)ccc1=O`: the INHIBITION worked out at 16.5%.

On to `COCC1c2nnn(C)c2CCN1C(=O)Cc1ccc2c(c1)OCO2` (stereo not given), for which the INHIBITION was -10.5%.

Regarding `Cc1ccc(C(NC(=O)CN2CCc3c(ncn3C)C2)C2CC2)cc1` (stereo not given), the INHIBITION was determined as 6.99%.

As for `Cn1ccc(C(=O)N2CCC(Cc3cccc4ncccc34)CC2)n1`, the INHIBITION is 42.6%.

As for `CC(C)(C)CC(=O)Nc1ccccc1SCC(N)=O`, the INHIBITION was -53.6%.

Turning to `O=C(CC1CC1)N[C@@H]1CN(C(=O)c2cccs2)C[C@@H]2CCCO[C@@H]21`, the INHIBITION is 53.9%.

Turning to `Cc1ccc(N2CCO[C@H]3CN(Cc4cccnc4)C[C@H]32)nn1`, the INHIBITION was -12%.

`CN1CCC(N(CCc2ccccc2)C(=O)c2ccc(C#N)cc2)CC1`: the INHIBITION was 53.1%.

Regarding `CCc1noc(C(C)N2CCN(Cc3noc(C4CC4)n3)CC2)n1` (stereo not given), the INHIBITION was 65.7%.

For `N#Cc1ccc(CN2C(=O)c3ccccc3CS2(=O)=O)c(F)c1`, the INHIBITION is on record as 15.2%.

For `COc1ccc(CCNC(=O)N2CCN(C)[C@@H]3CS(=O)(=O)C[C@@H]32)cc1`, the INHIBITION is recorded as 31.9%.

For the compound `CN(C)C(=O)CN1CCOCC2(C1)CN(c1ncccn1)CCO2` (stereo not given), the INHIBITION is 11.6%.

For the compound `O=C(Cc1ccc2c(c1)CCC2)NCCNc1cnccn1`, the INHIBITION came out at 8.64%.

As to `CC(=O)NCC(=O)N1CCOC2(CCCN(c3cccnc3)C2)C1` (stereo not given), the INHIBITION stood at 6.8%.

Turning to `CC(C)c1nc2c(n1C)CCN(CCCOc1ccc(C#N)cc1)C2`, the INHIBITION amounted to -2.53%.

For the compound `CC(C)n1cnc2ccc(NC(=O)CCCn3cccn3)cc2c1=O`, the INHIBITION is recorded as -5.38%.

As to `c1c[nH]c(CN2CCC3(CC2)COCCN(CCN2CCCC2)C3)c1`, the INHIBITION turned out to be -15.3%.

On to `COc1ccc(CNC(=O)NCCCNS(C)(=O)=O)cc1OC`, for which the INHIBITION was 33.8%.

For `O=C(c1cc(=O)[nH]c(=O)[nH]1)N1CCCC(CO)(CC2CC2)C1` (stereo not given), the INHIBITION amounted to 47.6%.

In the case of `Cc1noc(CN(Cc2ccco2)Cc2cccc3c2OCO3)n1`, the INHIBITION was 30.3%.

Source of the values: ChEMBL document CHEMBL4513216, “Probing the Open Global Health Chemical Diversity Library for Multistage-Active Starting Points for Next-Generation Antimalarials” (ACS Infect Dis, 2020).
